# Measured values published in PubChem BioAssay (Tox21).
# Inconclusive results are not listed. A number with no mark means an inactive call. Active and inactive are the calls of the source. The call rests on the fitted dose curve; in most records, active means well fitted cell-killing curve with a large enough effect in the repeat runs; inconclusive means weak or mixed curves, or effect the other way; inactive means flat fitted curve, though single readings scatter.
# Assay: cAMP Responsive Elements (CRE) small molecule antagonists, cell-based qHTS assay: qHTS cell viability counter screen (AID 2060913); further: nearly all actives have a fitted effect of over 40% in size
# Conditions: CRE-bla HEK293T viability, CellTiter-Glo luminescence, 5 h; series mostly up to 92.4 µM; viability change, negative = cytotoxic: at the top concentration
# Summary of the method: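 CRE-bla HEK293T cells (2,000/well, 18 h) given compound plus NKH477 0.25 uM final for 3 h at 37C; viability counter-screen by CellTiter-Glo luminescence in same wells after 30 min.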
# On the % scale 0 is the no-effect control and ±100 the full control effect; potency means the concentration at half of the fitted maximal effect.
SMILES,"viability change, negative = cytotoxic",Potency
COC(=O)Cc1ccccc1,-2.79%,
CC1CC(CC2CCC(N)C(C)C2)CCC1N (stereo not given),6.34%,
CCOc1ccc(C(C)(C)COCc2cccc(Oc3ccccc3)c2)cc1,2.93%,
OC(c1ccc(Cl)cc1)(c1ccc(Cl)cc1)c1cccnc1,-11%,
COP(=O)(NC(C)=O)SC (stereo not given),,inactive
CC(C)[N+](C)(CCC(C(N)=O)(c1ccccc1)c1ccccc1)C(C)C,-2.13% [at 42.5 µM],
CC(C)CC(C)Nc1ccc(Nc2ccccc2)cc1 (stereo not given),-14.1%,
COc1cc(CC#N)cc(OC)c1OC,-0.238% [at 42.5 µM],
N#Cc1ccc(O)cc1,-7.38%,
Cc1cccc(C)c1NC(=O)CN1CCCC1=O,,inactive
O=C1c2ccccc2C(=O)C1C(=O)C(c1ccccc1)c1ccccc1,0.388% [at 42.5 µM],
CCN1CCC2(CC1)COc1cc3c(cc12)N(C(=O)c1ccc(-c2ccc(-c4nnc(C)o4)cc2C)cc1)CC3,,56.4 µM (active)
FC(F)OC(F)(F)C(F)Cl (stereo not given),3.37%,
O.O.O.O.O.O.O.O=S(=O)([O-])[O-].[Co+2],15.2%,
CC(C)(C)c1ccc(CSc2cnn(C(C)(C)C)c(=O)c2Cl)cc1,-17.6%,
CCCCN(CCCC)N=O,,inactive
CCCCOC(=O)[C@@H](C)Oc1ccc(Oc2ccc(C#N)cc2F)cc1,-3.37%,
CC[C@H]1C[C@@H]2C[C@H]3c4[nH]c5ccc(OC)cc5c4CCN(C2)[C@@H]13,-2.75%,
CN1CC[C@]23c4c5ccc(O)c4O[C@H]2[C@@H](O)CC[C@H]3[C@H]1C5,-1.04%,
COc1cccc2c1C(=O)c1c(O)c3c(c(O)c1C2=O)C[C@@](O)(C(=O)CO)CC3OC1CC(N2CCOC(OC)C2)C(O)C(C)O1 (stereo not given in full),10.2% [at 42.5 µM],

SMILES,"viability change, negative = cytotoxic",Potency
CC(C)CC(N(C)C)C1(c2ccc(Cl)cc2)CCC1 (stereo not given),13.7% [at 42.5 µM],
CC(C)NC(C)C,,inactive
[Cl][Sn]([c]1ccccc1)([c]1ccccc1)[c]1ccccc1,,2.59 µM (active)
CC(=O)[O-].CC(=O)[O-].[Co+2],9%,
N#Cc1nn(-c2c(Cl)cc(C(F)(F)F)cc2Cl)c(N)c1S(=O)C(F)(F)F (stereo not given),-16.1% [at 42.5 µM],
CCCCC(C#N)(Cn1cncn1)c1ccc(Cl)cc1 (stereo not given),,inactive
COP(N)(=S)Oc1ccccc1C(=O)OC(C)C (stereo not given),7.77%,
CNP(=O)(OC)Oc1ccc(C(C)(C)C)cc1Cl (stereo not given),-8.52%,
CCNS(=O)(=O)C(F)(F)C(F)(F)C(F)(F)C(F)(F)C(F)(F)C(F)(F)C(F)(F)C(F)(F)F,8.62%,
NC(=O)O,1.41%,
C[C@]12CC[C@@H]3c4ccc(OC(=O)N(CCCl)CCCl)cc4CC[C@H]3[C@@H]1CC[C@@H]2O,-0.486% [at 42.5 µM],
Cc1[nH]c(=O)n(C(C)(C)C)c(=O)c1Cl,,inactive
CCSC(C)CC1CC(=O)C(/C(CC)=N/OC/C=C/Cl)=C(O)C1 (stereo not given),1.26% [at 42.5 µM],
NC(=O)c1ccc(N)nc1,4.37%,
C=CCN1CC[C@]23c4c5ccc(O)c4O[C@H]2C(=O)CC[C@@]3(O)[C@H]1C5,7.51% [at 42.5 µM],
Cc1cc(C(C)(C)c2ccc(O)c(C)c2)ccc1O,-16.4%,
NS(=O)(=O)C(F)(F)C(F)(F)C(F)(F)C(F)(F)C(F)(F)C(F)(F)C(F)(F)C(F)(F)F,-4.78%,
CC(Cl)C(C)Cl (stereo not given),7.8%,
CCOP(=O)(NC(C)C)Oc1ccc(SC)c(C)c1 (stereo not given),7.1%,
Nc1c(Cl)c(F)nc(OCC(=O)O)c1Cl,-6.16%,
